We go through 39 compounds from the supplement of paper PMC9844399.

Where a name gives a salt, the structure may show the parent alone.
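For MALAT1 nuclear FISH intensity, robust Z-score vs DMSO in this document: High-content confocal imaging of branched-DNA amplified FISH in 384-well plates, Hoechst-defined nuclei, score is well value minus plate DMSO median over DMSO robust SD, four wells per compound.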
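For nuclear count per well, robust Z-score vs DMSO in this document: Hoechst-stained nuclei counted by automated confocal imaging of four fields per well in 384-well plates, with the robust Z-score based on the per-plate DMSO median and robust SD.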

The test system of the first experiment is HeLa. Description: nuclear count per well, robust Z-score vs DMSO; higher = more cells (less toxicity). The conditions noted are these: 10 µM; 6 h.
Take `CNS(=O)(=O)CCc1ccc2[nH]cc(C3CCN(C)CC3)c2c1`: the “nuclear count per well” value was -0.5.

As for `CCCCCCCCCCC/C=C\C/C=C\CCCC(=O)O` [Eicosa-5,8-dienoic acid (20:2 n-12)], the “nuclear count per well” value was -0.432.

Consider `N[C@@H]1[C@H]2CN(c3nc4c(cc3F)c(=O)c(C(=O)O)cn4-c3ccc(F)cc3F)C[C@@H]12` [Trovafloxacin mesylate], for which the “nuclear count per well” value is -0.169.

Regarding `CC1(COc2ccc(CC3SC(=O)NC3=O)cc2)CCCCC1` (stereo not drawn) [Ciglitazone], the “nuclear count per well” value turned out to be 1.14.

On to `CCCCCCCCCCCCC/C=C/[C@@H](O)[C@H](CO)NC(=O)CCCCCCC` [C8 Ceramide], for which the “nuclear count per well” value is -0.0493.

On to `COc1ccccc1OCC(O)CN1CCN(CC(=O)Nc2c(C)cccc2C)CC1` (stereo not drawn), for which the “nuclear count per well” value was 0.151.

`CCCCC[C@H](O)/C=C/C=C\CCCCCCCC(=O)O`: the “nuclear count per well” value is -0.297.

In the case of `CN(C)[C@@H]1C(O)=C(C(N)=O)C(=O)[C@@]2(O)C(O)=C3C(=O)c4c(O)ccc(Cl)c4[C@@H](O)[C@H]3C[C@@H]12`, the “nuclear count per well” value was determined as 1.38.

For `CC=CC(=O)N(CC)c1ccccc1C` [Crotamiton], the “nuclear count per well” value was -0.628.

For the compound `CN(C)CCc1c[nH]c2ccc(CS(=O)(=O)N3CCCC3)cc12` [Almotriptan], the “nuclear count per well” value is -0.368.

Consider `O=C(O)CCCC[C@@H]1SC[C@@H]2NC(=O)N[C@@H]21` [Biotin], for which the “nuclear count per well” value came to 0.186.

`COC(=O)c1c(C)[nH]c(C)c1C(=O)c1ccccc1Cc1ccccc1`: the “nuclear count per well” value amounted to 0.495.

As for `COC(=O)C1=C(C)NC(C)=C(C(=O)OCCSc2ccccc2)C1C` (stereo not drawn), the “nuclear count per well” value was determined as 0.341.

Take `N=C(N)NC(=N)NCCc1ccccc1` [Phenformin hydrochloride]: the “nuclear count per well” value is -0.167.

Consider `c1ccc2[nH]c(-c3cscn3)nc2c1` [Thiabendazole], for which the “nuclear count per well” value was found to be 0.317.

Take `Nc1nc2[nH]cnc2c(=S)[nH]1` [Thioguanine (6-Thioguanine)]: the “nuclear count per well” value is -0.265.

For `CC(S)C(=O)NCC(=O)O` (stereo not drawn) [Tiopronin], the “nuclear count per well” value came out at 0.258.

On to `CC(C)NNC(=O)c1ccncc1` [Iproniazid Phosphate], for which the “nuclear count per well” value is -0.732.

For `CC(=O)O[C@H]1C[C@@]2(C)[C@@H](C[C@@H](O)[C@H]3[C@@]4(C)CC[C@@H](O)[C@@H](C)[C@@H]4CC[C@@]32C)/C1=C(\CCC=C(C)C)C(=O)O` [Fucidin], the “nuclear count per well” value is 0.193.

Take `O=C(O)c1cccnc1` [Niacin]: the “nuclear count per well” value is -0.0949.

Take `N[C@@H](C(=O)N[C@@H]1C(=O)N2C(C(=O)O)=C(Cl)CS[C@H]12)c1ccccc1` [Cefaclor]: the “nuclear count per well” value was -0.195.

As for `Nc1nc(N)c2nc(-c3ccccc3)c(N)nc2n1` [Triamterene], the “nuclear count per well” value amounted to 0.0684.

Turning to `CC(C)(C(=O)O)c1ccc(C(O)CCCN2CCC(C(O)(c3ccccc3)c3ccccc3)CC2)cc1` (stereo not drawn), the “nuclear count per well” value is -1.47.

`CC(C(C)N1CC(=O)NC(=O)C1)N1CC(=O)NC(=O)C1` (stereo not drawn): the “nuclear count per well” value was -2.95.

Take `CN(C)CCOc1ccc(-c2nc(-c3ccncc3)c(-c3ccc4c(c3)CC/C4=N\O)[nH]2)cc1`: the “nuclear count per well” value was -0.833.

In the case of `COC(=O)C1=C(C)NC(C)=C(C(=O)OCC(C)C)C1c1ccccc1[N+](=O)[O-]` (stereo not drawn) [Nisoldipine], the “nuclear count per well” value was found to be 0.984.

Take `CCCNC(C)C(=O)Nc1ccccc1C` (stereo not drawn): the “nuclear count per well” value is -0.0843.

Take `COc1ccc2[nH]c([S+]([O-])Cc3ncc(C)c(OC)c3C)nc2c1` (stereo not drawn) [Omeprazole]: the “nuclear count per well” value is -0.664.

For `COC(=O)c1ccc(O)cc1` [Methylparaben], the “nuclear count per well” value is 0.306.

Take `O=C(CCCN1CC=C(n2c(=O)[nH]c3ccccc32)CC1)c1ccc(F)cc1` [Droperidol]: the “nuclear count per well” value was determined as 0.035.

For `CO[C@@]12[C@H](COC(N)=O)C3=C(C(=O)C(C)=C(N)C3=O)N1C[C@@H]1N[C@@H]12` [Mitomycin C from Streptomyces caespitosus], the “nuclear count per well” value worked out at 0.712.

For `COc1ccc(CCCOC(Cn2ccnc2)c2ccc(OC)cc2)cc1` (stereo not drawn), the “nuclear count per well” value was 0.665.

For `CS(=O)(=O)OCCCCOS(C)(=O)=O` [Busulfan], the “nuclear count per well” value came to 1.24.

For the compound `O=c1ncccn1[C@@H]1O[C@H](CO)[C@@H](O)[C@H]1O` [Zebularine], the “nuclear count per well” value was 1.77.

As for `COc1ccc([C@@H]2Sc3ccccc3N(CCN(C)C)C(=O)[C@@H]2OC(C)=O)cc1`, the “nuclear count per well” value turned out to be 0.374.

Consider `CN(C)c1ccc(O)c2c1C[C@H]1C[C@H]3[C@H](N(C)C)C(O)=C(C(N)=O)C(=O)[C@@]3(O)C(O)=C1C2=O`, for which the “nuclear count per well” value was 1.36.

In the case of `C[C@@H]1NC(=O)[C@@H](N)CNC(=O)[C@H](C2CCNC(=N)N2)NC(=O)/C(=C/NC(N)=O)NC(=O)[C@H](CNC(=O)CC(N)CCCN)NC1=O.N=C1NCC[C@H]([C@@H]2NC(=O)/C(=C/NC(N)=O)NC(=O)[C@H](CNC(=O)C[C@@H](N)CCCN)NC(=O)[C@H](CO)NC(=O)[C@@H](N)CNC2=O)N1` [Capreomycin Disulfate], the “nuclear count per well” value is 2.37.

For `COc1cc2ncnc(Nc3cccc(Cl)c3)c2cc1OC`, the “nuclear count per well” value was determined as 0.518.

On to `C=C1/C(=C\C=C2/CCC[C@]3(C)[C@@H]([C@H](C)CCCC(C)(C)O)CC[C@@H]23)C[C@@H](O)C[C@@H]1O` [1?,25-Dihydroxyvitamin D3], for which the “nuclear count per well” value is 0.361.

In another experiment the test system is HeLa. Description: MALAT1 nuclear FISH intensity, robust Z-score vs DMSO; higher = more nuclear MALAT1 lncRNA, active = -3 or less. The conditions noted are these: 10 µM; 6 h.
On to `CNS(=O)(=O)CCc1ccc2[nH]cc(C3CCN(C)CC3)c2c1`, for which the “MALAT1 nuclear FISH intensity” value is -0.52 (inactive).

As for `CCCCCCCCCCC/C=C\C/C=C\CCCC(=O)O` [Eicosa-5,8-dienoic acid (20:2 n-12)], the “MALAT1 nuclear FISH intensity” value was 1.05 (inactive).

Consider `N[C@@H]1[C@H]2CN(c3nc4c(cc3F)c(=O)c(C(=O)O)cn4-c3ccc(F)cc3F)C[C@@H]12` [Trovafloxacin mesylate], for which the “MALAT1 nuclear FISH intensity” value is -0.772 (inactive).

As for `CC1(COc2ccc(CC3SC(=O)NC3=O)cc2)CCCCC1` (stereo not drawn) [Ciglitazone], the “MALAT1 nuclear FISH intensity” value was 0.154 (inactive).

For the compound `CCCCCCCCCCCCC/C=C/[C@@H](O)[C@H](CO)NC(=O)CCCCCCC` [C8 Ceramide], the “MALAT1 nuclear FISH intensity” value was 0.0724 (inactive).

In the case of `COc1ccccc1OCC(O)CN1CCN(CC(=O)Nc2c(C)cccc2C)CC1` (stereo not drawn), the “MALAT1 nuclear FISH intensity” value is -0.961 (inactive).

For the compound `CCCCC[C@H](O)/C=C/C=C\CCCCCCCC(=O)O`, the “MALAT1 nuclear FISH intensity” value was 0.385 (inactive).

For the compound `CN(C)[C@@H]1C(O)=C(C(N)=O)C(=O)[C@@]2(O)C(O)=C3C(=O)c4c(O)ccc(Cl)c4[C@@H](O)[C@H]3C[C@@H]12`, the “MALAT1 nuclear FISH intensity” value is -1.19 (inactive).

With `CC=CC(=O)N(CC)c1ccccc1C` [Crotamiton], the “MALAT1 nuclear FISH intensity” value was -0.428 (inactive).

Take `CN(C)CCc1c[nH]c2ccc(CS(=O)(=O)N3CCCC3)cc12` [Almotriptan]: the “MALAT1 nuclear FISH intensity” value was -1.86 (inactive).

As for `O=C(O)CCCC[C@@H]1SC[C@@H]2NC(=O)N[C@@H]21` [Biotin], the “MALAT1 nuclear FISH intensity” value was -0.445 (inactive).

`COC(=O)c1c(C)[nH]c(C)c1C(=O)c1ccccc1Cc1ccccc1`: the “MALAT1 nuclear FISH intensity” value is 1.4 (inactive).

Consider `COC(=O)C1=C(C)NC(C)=C(C(=O)OCCSc2ccccc2)C1C` (stereo not drawn), for which the “MALAT1 nuclear FISH intensity” value was -0.958 (inactive).

For `N=C(N)NC(=N)NCCc1ccccc1` [Phenformin hydrochloride], the “MALAT1 nuclear FISH intensity” value is -0.626 (inactive).

As to `c1ccc2[nH]c(-c3cscn3)nc2c1` [Thiabendazole], the “MALAT1 nuclear FISH intensity” value was -0.594 (inactive).

Consider `Nc1nc2[nH]cnc2c(=S)[nH]1` [Thioguanine (6-Thioguanine)], for which the “MALAT1 nuclear FISH intensity” value was -3.61 (active).

With `CC(S)C(=O)NCC(=O)O` (stereo not drawn) [Tiopronin], the “MALAT1 nuclear FISH intensity” value is 1.65 (inactive).

Regarding `CC(C)NNC(=O)c1ccncc1` [Iproniazid Phosphate], the “MALAT1 nuclear FISH intensity” value was 0.405 (inactive).

Take `CC(=O)O[C@H]1C[C@@]2(C)[C@@H](C[C@@H](O)[C@H]3[C@@]4(C)CC[C@@H](O)[C@@H](C)[C@@H]4CC[C@@]32C)/C1=C(\CCC=C(C)C)C(=O)O` [Fucidin]: the “MALAT1 nuclear FISH intensity” value was -0.351 (inactive).

As for `O=C(O)c1cccnc1` [Niacin], the “MALAT1 nuclear FISH intensity” value is -1.11 (inactive).

Regarding `N[C@@H](C(=O)N[C@@H]1C(=O)N2C(C(=O)O)=C(Cl)CS[C@H]12)c1ccccc1` [Cefaclor], the “MALAT1 nuclear FISH intensity” value is 1.19 (inactive).

With `Nc1nc(N)c2nc(-c3ccccc3)c(N)nc2n1` [Triamterene], the “MALAT1 nuclear FISH intensity” value is 0.85 (inactive).

In the case of `CC(C)(C(=O)O)c1ccc(C(O)CCCN2CCC(C(O)(c3ccccc3)c3ccccc3)CC2)cc1` (stereo not drawn), the “MALAT1 nuclear FISH intensity” value is 0.113 (inactive).

Turning to `CC(C(C)N1CC(=O)NC(=O)C1)N1CC(=O)NC(=O)C1` (stereo not drawn), the “MALAT1 nuclear FISH intensity” value is -1.32 (inactive).

Regarding `CN(C)CCOc1ccc(-c2nc(-c3ccncc3)c(-c3ccc4c(c3)CC/C4=N\O)[nH]2)cc1`, the “MALAT1 nuclear FISH intensity” value is 1.78 (inactive).

In the case of `COC(=O)C1=C(C)NC(C)=C(C(=O)OCC(C)C)C1c1ccccc1[N+](=O)[O-]` (stereo not drawn) [Nisoldipine], the “MALAT1 nuclear FISH intensity” value was 0.765 (inactive).

In the case of `CCCNC(C)C(=O)Nc1ccccc1C` (stereo not drawn), the “MALAT1 nuclear FISH intensity” value was -0.948 (inactive).

Take `COc1ccc2[nH]c([S+]([O-])Cc3ncc(C)c(OC)c3C)nc2c1` (stereo not drawn) [Omeprazole]: the “MALAT1 nuclear FISH intensity” value was 0.765 (inactive).

In the case of `COC(=O)c1ccc(O)cc1` [Methylparaben], the “MALAT1 nuclear FISH intensity” value was -0.359 (inactive).

As to `O=C(CCCN1CC=C(n2c(=O)[nH]c3ccccc32)CC1)c1ccc(F)cc1` [Droperidol], the “MALAT1 nuclear FISH intensity” value was 2.02 (inactive).

For `CO[C@@]12[C@H](COC(N)=O)C3=C(C(=O)C(C)=C(N)C3=O)N1C[C@@H]1N[C@@H]12` [Mitomycin C from Streptomyces caespitosus], the “MALAT1 nuclear FISH intensity” value is -0.11 (inactive).

`COc1ccc(CCCOC(Cn2ccnc2)c2ccc(OC)cc2)cc1` (stereo not drawn): the “MALAT1 nuclear FISH intensity” value is -0.276 (inactive).

`CS(=O)(=O)OCCCCOS(C)(=O)=O` [Busulfan]: the “MALAT1 nuclear FISH intensity” value is 0.506 (inactive).

In the case of `O=c1ncccn1[C@@H]1O[C@H](CO)[C@@H](O)[C@H]1O` [Zebularine], the “MALAT1 nuclear FISH intensity” value is -0.816 (inactive).

Turning to `COc1ccc([C@@H]2Sc3ccccc3N(CCN(C)C)C(=O)[C@@H]2OC(C)=O)cc1`, the “MALAT1 nuclear FISH intensity” value is -0.0376 (inactive).

As for `CN(C)c1ccc(O)c2c1C[C@H]1C[C@H]3[C@H](N(C)C)C(O)=C(C(N)=O)C(=O)[C@@]3(O)C(O)=C1C2=O`, the “MALAT1 nuclear FISH intensity” value was 0.55 (inactive).

Turning to `C[C@@H]1NC(=O)[C@@H](N)CNC(=O)[C@H](C2CCNC(=N)N2)NC(=O)/C(=C/NC(N)=O)NC(=O)[C@H](CNC(=O)CC(N)CCCN)NC1=O.N=C1NCC[C@H]([C@@H]2NC(=O)/C(=C/NC(N)=O)NC(=O)[C@H](CNC(=O)C[C@@H](N)CCCN)NC(=O)[C@H](CO)NC(=O)[C@@H](N)CNC2=O)N1` [Capreomycin Disulfate], the “MALAT1 nuclear FISH intensity” value was 0.502 (inactive).

With `COc1cc2ncnc(Nc3cccc(Cl)c3)c2cc1OC`, the “MALAT1 nuclear FISH intensity” value was -0.787 (inactive).

As to `C=C1/C(=C\C=C2/CCC[C@]3(C)[C@@H]([C@H](C)CCCC(C)(C)O)CC[C@@H]23)C[C@@H](O)C[C@@H]1O` [1?,25-Dihydroxyvitamin D3], the “MALAT1 nuclear FISH intensity” value is -0.354 (inactive).
